This is an account of results in ChEMBL document CHEMBL4513216, “Probing the Open Global Health Chemical Diversity Library for Multistage-Active Starting Points for Next-Generation Antimalarials” (ACS Infect Dis, 2020).

The structures appear in SMILES notation. Hit rate of the full screen: of about 69,000 compounds, about 8,600 (12%) showed an effect of 50% or more. The list comes from a sample in which strong results are over-represented; it also holds similar structures and randomly drawn compounds.

The experiment has as its system Plasmodium berghei. Description: Screen against P. berghei liver stage (PbLuc), transformed with Luciferase, at 10uM. It is filed as functional, HepG2. Particulars: tested at 10 uM.
In the case of `O=C1[C@H]2CN(C3CCOCC3)C[C@H]2CN1Cc1cccc(F)c1`, the INHIBITION is 1.48%.

As for `O=C(c1ccc(-c2ccc(O)nc2)s1)N1CCCCC1`, the INHIBITION was -69.6%.

`Cn1cc([C@@H]2CN(S(=O)(=O)c3cccnc3)C[C@H]2N)c2ccncc21`: the INHIBITION is -30.435%.

Take `CNC(=O)Cc1nc(CNc2ccc(SC)c(F)c2)cs1`: the INHIBITION is 80.7%.

For the molecule `O=C(c1nn(-c2ccccc2F)cc1O)N1CCCSCC1`, the INHIBITION was determined as -21.7%.

Consider `OC1(CNCCSc2ccccn2)CCCNC1` (centres undefined), for which the INHIBITION was 38.3%.

Consider `COc1ccc2c(c1)C(C(=O)NCCCN1CCN(C)CC1)CC(=O)N2` (centres undefined), for which the INHIBITION came to 26%.

For the molecule `COCCn1ccc2cc(C(=O)N3CCN(S(C)(=O)=O)CC3)ccc21`, the INHIBITION came out at -0.448%.

On to `COc1ccc(CNC2CCC(O)CC2)cc1OCCCC#N` (centres undefined), for which the INHIBITION was determined as 17.8%.

Regarding `COc1ccc(OC2CCN(C(=O)C3CCCN(C)C3)CC2)cc1` (centres undefined), the INHIBITION is 67.5%.

For the molecule `Cc1cc(CN2CCC(N(C)Cc3noc(C4CC4)n3)C2)on1` (centres undefined), the INHIBITION came out at 19.5%.

In the case of `Cc1cnn(CC2CCCN2C(=O)c2cnc(-c3ccco3)s2)c1` (centres undefined), the INHIBITION is on record as 15.5%.

Regarding `CCS(=O)(=O)CC(=O)NC(c1ccc(F)cc1)C1CCCC1` (centres undefined), the INHIBITION was determined as 42.6%.

Regarding `CS(=O)(=O)NCC1CCCCN1C(=O)c1csc(-c2ccsc2)n1` (centres undefined), the INHIBITION came to -89.3%.

For `O=C(Nc1ccc(CCN2CCOCC2)cc1)C1CCCC1`, the INHIBITION was -7.85%.

On to `Cc1cc(Cl)ccc1NCc1ccc(C(=O)N(C)C)[nH]1`, for which the INHIBITION came out at 3.03%.

As to `Cc1nccc(N2CCCC(c3nnc(Cn4ccnc4C)n3C)C2)n1` (centres undefined), the INHIBITION is 1.74%.

Consider `Cc1ccnc(C2CCCN2C(=O)c2cnccn2)n1` (centres undefined), for which the INHIBITION is 3.91%.

For `Cc1csc(CNCc2c(C)nn(C)c2N2CCOCC2)n1`, the INHIBITION is recorded as -19.7%.

With `CCc1noc(CN2CCCN(C(C)=O)CC2)n1`, the INHIBITION is 25.6%.

Consider `O=C(O)c1cc2c(nc1O)CC(c1cccs1)CC2=O` (centres undefined), for which the INHIBITION is listed as -6.32%.

For `CCN(CC)c1ccc(NS(=O)(=O)c2cncc(F)c2)cn1`, the INHIBITION was 46.8%.

In the case of `CN(CC1CCCCC1)C(=O)c1ccc(-n2ncc(C#N)c2N)cc1`, the INHIBITION turned out to be 52.7%.

On to `c1cnnc(N2CCCC2CNc2ncnc3ccccc23)c1` (centres undefined), for which the INHIBITION worked out at 64.7%.

`CN(Cc1nc(N)nc(N(C)C)n1)Cc1cccc2ccccc12`: the INHIBITION is -57.5%.

Turning to `COc1ccc(CNC2CCN(CCc3ccncc3)CC2)cc1O`, the INHIBITION is reported as -4.86%.

In the case of `Cc1cc(C)c(OCC(=O)NS(=O)(=O)c2c(C)noc2C)c(C)c1`, the INHIBITION is 55.1%.

In the case of `Cc1cc(C[C@@H]2CCC[C@H]2NCc2cccc(F)c2F)on1`, the INHIBITION came out at 15.9%.

For `CS(=O)(=O)N1CC[C@H]2C[C@@H](C(=O)N3CCOCC3)O[C@@H]2C1`, the INHIBITION is 25.4%.

Turning to `CCC(C)(CC)NC(=O)COc1nn(C)c2nc(C)cc(C)c12`, the INHIBITION stood at 48.1%.

Regarding `CCc1nc(C2CCCN(C(=O)CN(C)S(C)(=O)=O)C2)no1` (centres undefined), the INHIBITION was 51.3%.

On to `CNCC1CCC(c2cc(CN(C)S(=O)(=O)N(C)C)n(C)n2)CC1` (centres undefined), for which the INHIBITION was 44.3%.

In the case of `CC(C)N1CCc2c(C#N)c(NCc3ccco3)n3cnnc3c2C1`, the INHIBITION is listed as 37.1%.

Take `CN(C)S(=O)(=O)NCC1(c2ccccc2Br)CC1`: the INHIBITION is given as 46.6%.

Turning to `Cc1cc(CN(C)C(=O)c2ccc(Cl)cc2N2CCCC2=O)no1`, the INHIBITION worked out at -9.37%.

As for `CN1CCOC(C(=O)Nc2nc(-c3ccc(Cl)cc3)n[nH]2)C1` (centres undefined), the INHIBITION is recorded as -29.5%.

For the molecule `CN(Cc1nc(N)c2ccccc2n1)CC1CCCN1c1cccnn1` (centres undefined), the INHIBITION is 11.8%.

In the case of `Cn1ccnc1C1(O)CCCN(Cc2ccncc2)CC1` (centres undefined), the INHIBITION stood at 7.36%.

Consider `CCNc1cc2c(nn1)CCN(C(=O)c1ccnc(C)n1)C2`, for which the INHIBITION turned out to be 7.75%.

As to `CN(C)Cc1nc(C2(NC(=O)Nc3cccc(F)c3)CCCC2)no1`, the INHIBITION worked out at 38.2%.

On to `Cc1nc(C2CCCN2CC(=O)NCCOc2ccc(F)cc2)no1` (centres undefined), for which the INHIBITION came to 55.15%.

As to `O=c1cc(CNCc2ccc3c(c2)OCO3)nc2ccccn12`, the INHIBITION is given as 14.3%.

On to `O=C(C1CCC1)N1CCC2(CC1)CNCCO2`, for which the INHIBITION was determined as -12.4%.

Regarding `CCN(CC)c1ccc(NS(=O)(=O)c2cccnc2)cn1`, the INHIBITION is 77.5%.

`CN1CCN([C@@H]2CCN(Cc3cccc(-n4cccn4)c3)C[C@H]2O)CC1`: the INHIBITION is listed as 22.9%.

Take `O=C(NC1CCCCC1)N1CCc2onc(COc3cccnc3)c2C1`: the INHIBITION worked out at 40.4%.

As for `CN1CC(=O)N(c2cnn(C)c2)CC12CCN(CC1CC1)C2` (centres undefined), the INHIBITION is reported as 30.3%.

Regarding `CCO[C@@H]1CCN(C(=O)c2ccnnc2)[C@@H]1Cc1cnn(C)c1`, the INHIBITION was 69.5%.

On to `COc1ccc2c(ccn2CCC(=O)NCCC(=O)O)c1`, for which the INHIBITION was 42.1%.

Regarding `O[C@@H]1CN(c2cnc3ccccc3n2)CC[C@H]1c1ccc2c(c1)OCO2`, the INHIBITION amounted to 60.1%.

Consider `O=C1CSC(c2ccsc2)c2sccc2N1` (centres undefined), for which the INHIBITION is reported as 20.5%.

Regarding `CNCc1nc(-c2ccc3c(c2)OCO3)c[nH]1`, the INHIBITION is 8.4%.

Turning to `CCc1ncncc1C(=O)N1CCCN(Cc2ccc(C)cc2)CC1`, the INHIBITION was 56.6%.

On to `O=C(c1cc(C2CCCN(Cc3ccccn3)C2)no1)N1CCCC1` (centres undefined), for which the INHIBITION was found to be 7.52%.

Consider `c1cnc(N2CCC3(COCc4cnc(-c5cccnc5)nc43)C2)nc1` (centres undefined), for which the INHIBITION was 59.7%.

For the molecule `Cn1cc(CN2C[C@H]3CCC[C@@H](CNc4nccn4C)[C@H]3C2)cn1`, the INHIBITION is listed as 23.1%.

For `COCCN(Cc1ccco1)c1ncc(C#N)cc1Cl`, the INHIBITION is recorded as 28%.

Take `Cc1ncc(C(=O)N2C[C@@H]3CC[C@H]2CN(S(=O)(=O)N(C)C)C3)c(C)n1`: the INHIBITION is listed as 34.8%.

Take `CC(C)=CCC1(CO)CCCN(S(C)(=O)=O)C1` (centres undefined): the INHIBITION is on record as 28.7%.

Take `CN(Cc1ccccc1)C(=O)CSc1ccc2c(c1)OCCO2`: the INHIBITION came to 73.1%.

On to `O=C1COC2(CCN(CC3CC3)CC2)CN1c1ccccc1`, for which the INHIBITION came to 36.8%.

As for `Cc1cncc(C(=O)N2CC[C@@H]3[C@H]2CCC(=O)N3CCN(C)C)c1`, the INHIBITION amounted to 29%.

With `CC1(C2CCN(CC(N)=O)CC2)CN(Cc2ccccc2)C(=O)CO1` (centres undefined), the INHIBITION is recorded as 0.301%.

Consider `Cc1nn(C)cc1S(=O)(=O)NCC(C)Cn1cc(Cl)cn1` (centres undefined), for which the INHIBITION is recorded as 18.4%.

Turning to `CCNc1ncc(C(=O)N2Cc3nc(C)[nH]c(=O)c3C2)cn1`, the INHIBITION is listed as 6.94%.

Take `CC(CN1CCC2(CC1)N=C(N(C)C)NC2=O)c1ccccc1` (centres undefined): the INHIBITION turned out to be 0.825%.

As to `COc1ccc2nc(C3CC3)cc(C(=O)NCC(=O)N(C)C)c2c1`, the INHIBITION was found to be 13.9%.

In the case of `CNc1nc(C2CCN(C(=O)CC3CCCC3)C2)nc2c1CN(C)CC2` (centres undefined), the INHIBITION turned out to be 67.7%.

In the case of `CCOc1cc(C)nc(N2CCN(C(=O)CC)CC2)n1`, the INHIBITION was 8.25%.
